FLuc counter: firefly luciferase modulation, counter-screen for miR-21 project. AID 588342. Potency, µM (series often up to 57.5 µM), for inactives: at the highest dose activity change, negative = inhibition, most hits filed as inhibitors. 360,000 compounds, 6.9% hits. purified FLuc, Km substrates, luminescence inhibition;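 further: plate controls were vehicle for no effect and reference inhibitor for full effect; nearly all actives have a fitted effect of over 55% in size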
Target sequence (P08659 whole entry, looked up): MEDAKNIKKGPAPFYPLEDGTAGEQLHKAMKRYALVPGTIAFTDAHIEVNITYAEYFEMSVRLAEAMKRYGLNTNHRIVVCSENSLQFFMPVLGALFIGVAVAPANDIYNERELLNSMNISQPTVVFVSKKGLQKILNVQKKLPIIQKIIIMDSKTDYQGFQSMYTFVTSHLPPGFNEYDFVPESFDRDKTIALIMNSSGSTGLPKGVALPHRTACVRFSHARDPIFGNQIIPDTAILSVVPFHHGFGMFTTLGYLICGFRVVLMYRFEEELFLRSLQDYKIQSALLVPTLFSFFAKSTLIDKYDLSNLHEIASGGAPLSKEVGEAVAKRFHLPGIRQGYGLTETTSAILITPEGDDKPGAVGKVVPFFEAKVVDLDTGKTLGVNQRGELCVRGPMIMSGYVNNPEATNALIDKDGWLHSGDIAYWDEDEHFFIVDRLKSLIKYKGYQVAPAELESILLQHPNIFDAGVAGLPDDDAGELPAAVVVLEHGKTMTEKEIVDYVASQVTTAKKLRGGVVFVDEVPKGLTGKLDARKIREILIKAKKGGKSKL
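Purified P. pyralis luciferase (10nM final) with 10uM D-luciferin and 10uM ATP (Km levels) in 50mM Tris acetate pH 7.5, 10mM Mg acetate, 0.01% Tween-20, 0.05% BSA; qHTS 6-point titration, ~60 µM downward; luminescence read.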
SMN2 splice enh: enhancers of SMN2 splice variant expression; 210,000 compounds, 2.8% hits; HEK293 SMN2-luciferase splicing reporter, luminescence, 30-36 h; Potency, µM (titrated, usually from 46.1 µM), for inactives: at the top dose activity change, positive = activation, usual class: activators; further: % of control where 0% means no effect; nearly all actives have a fitted effect of over 55% in size
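HEK293 cells carry an SMN2 minigene-luciferase reporter in which exon 7 inclusion puts luciferase in frame. Cells were seeded at 2000 cells/well, attached for 10-12 hours, then exposed to compounds for 30-36 hours at 37C before ONE-Glo luminescence.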
Luc counter: blocks Kinase-Glo luciferase, a counter-screen artifact. Q27757. Kinase-Glo luciferase, ATP luminescence, 8 min. Potency, µM (top dose mostly 38.3 µM), for the others: top-dose activity change, negative = inhibition, actives largely listed as inhibitors. 200,000 compounds, 0.28% hits. AID 1379; further: on the % scale 0 is the no-effect control and ±100 the full control effect; nearly all actives have a fitted effect of over 60% in size
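Luminescence was the read-out, taken after 8-minute incubation at ambient temperature. Luciferase turned over luciferin with 10 uM ATP in imidazole pH 7.2 buffer containing KCl, MgCl2, Tween 20 and BSA.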
NPC1 prom act: activates the NPC1 promoter; Huh7 NPC1 promoter luciferase reporter, 24 h; Potency, µM (titrated, usually from 9.22 µM), inactives show top-dose activation, actives largely listed as activators; 320,000 compounds, 2.4% hits; AID 485313; further: % of control where 0% means no effect; nearly all actives have a fitted effect of over 60% in size
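Huh7 reporter cells (NPC1 promoter driving luciferase) are dosed with compound for 24 h at 37 °C, 5% CO2; luciferase detection reagent is then added and luminescence measured after 10 min at ambient temperature.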
Rab9 promoter act: activates the Rab9 promoter | Huh7 Rab9 promoter-luciferase reporter, luminescence, 24 h | 320,000 compounds, 2.8% hits | Potency, µM (titrated, usually from 9.22 µM), inactives show at the top dose activation, negative = inhibition, actives largely listed as activators | AID 485297; further: % of control where 0% means no effect; nearly all actives have a fitted effect of over 60% in size
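Huh7 cells stably carrying Rab9 promoter–luciferase reporter, plated 1500 cells/well, compound added after 2 h and incubated 24 h at 37 °C; luciferase luminescence then read after 10 min with detection reagent.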
ELG1 genotox: induces genotoxicity in HEK293T cells with luciferase-tagged ELG1; HEK293T ELG1-luciferase reporter, luminescence, 16 h; Potency, µM (highest dose often 46 µM), for inactives: at the top dose activity change, positive = activation, usual class: activators; 330,000 compounds, 1.3% hits; further: % of control where 0% means no effect; nearly all actives have a fitted effect of over 60% in size
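Reporter readout depends on ELG1 protein level, which increases with genetic stress. After 16 hr compound exposure at 37 °C, luciferase activity was quantified using ONE-Glo.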
An asterisk follows results filed as active; [ ] = another dose, or the depositor's remark. A selection: hits, their analogues and other compounds. The true share with any hit is near 7.3%. The call rests on the fitted dose curve; in most records, active means well fitted curve in the direction sought with a large enough effect; inconclusive means small, poorly fitted or top-dose-only effect, or another doubt; inactive means no such curve, though single readings can be large; an effect the other way counts as inactive or inconclusive. Potency means the concentration at half of the fitted maximal effect.

Results for Cc1cc2nc(-c3ccc[nH]c3=O)[nH]c2cc1C ?
FLuc counter: 0.338µM*; NPC1 prom act: inconclusive; Rab9 promoter act: 0.501µM*; ELG1 genotox: inconclusive

Results for CCCCN(C)CCNC(=O)C1CCN(c2nc3ccc(CC)cc3s2)CC1 ?
FLuc counter: 12µM*; SMN2 splice enh: 10.3%

How did Cc1cc(C)cc(NC(=S)N2CCN(Cc3ccccc3)CC2)c1 do in these assays?
FLuc counter: -3.6%; SMN2 splice enh: 1.8%; Luc counter: 1.8%; NPC1 prom act: 1.1%; Rab9 promoter act: 8.3%; ELG1 genotox: -2.5%

What do the screens show for `O=C(c1ccccc1)c1ccc(OC(=O)C2CCCCC2)cc1`?
FLuc counter: 13.5µM*; NPC1 prom act: 0.5%; Rab9 promoter act: -5.4%; ELG1 genotox: 1.5%

How did COc1ccc(-n2nc(C(=O)Nc3ccccc3OC)c3c4ccccc4n(C)c3c2=O)cc1Cl do in these assays?
FLuc counter: -0.8%

Results for CCOC(=O)c1ccc(-n2cc(C(=O)c3cccnc3)nn2)cc1 ?
FLuc counter: inconclusive; NPC1 prom act: -23.5%; Rab9 promoter act: -0.8%; ELG1 genotox: -2.6%

How did CCOC(=O)C1=C(C)NC(C)=C(C(=O)OCC)C1c1ccc(O)cc1 do in these assays?
FLuc counter: 2.7%; SMN2 splice enh: 12.6µM*; Luc counter: -0.4%; NPC1 prom act: 0.3%; Rab9 promoter act: 11.8%; ELG1 genotox: 14.4%

How did CCC1=C2CC[C@H]3C(=O)N(c4ccccc4)C(=O)[C@H]3[C@H]2[C@@]2(C)C(=O)N(Cc3ccccc3)C(=O)N2C1=O do in these assays?
SMN2 splice enh: -1.2%; Luc counter: -8.0%

What do the screens show for `O=C(N/N=C/c1cccc(OC(=O)c2ccc3c(c2)OCO3)c1)c1cncc(Br)c1`?
FLuc counter: -5.4%; SMN2 splice enh: 15.8µM*; Luc counter: -4.1%; NPC1 prom act: 18.7%; Rab9 promoter act: inconclusive; ELG1 genotox: 12.7%

What do the screens show for `COc1ccc(C(=O)N2CCC(c3ccncc3)CC2)cc1OC`?
FLuc counter: 2.9%

What do the screens show for `COc1ccc(NC(=O)c2cc(-c3ccccc3Cl)on2)cc1`?
FLuc counter: 8.49µM*; NPC1 prom act: inconclusive; Rab9 promoter act: inconclusive; ELG1 genotox: 20.6%

What do the screens show for `COc1ccccc1C(=O)Nc1cccc(OCc2cc(=O)n3c4c(sc3n2)CCCC4)c1`?
FLuc counter: 6.01µM*; SMN2 splice enh: 12.6%

Results for COC(=O)C1=C(C(=O)OC)[C@@H]2Nc3ccccc3[C@@]23C[C@@H](C(=O)OC)N(S(=O)(=O)c2ccc4c(c2)OCCN4C)C3=N1 ?
SMN2 splice enh: -3.6%[9.22 µM]; Luc counter: -4.6%[7.66 µM]

What do the screens show for `CCc1ccc(Cn2nnc(C(=O)Nc3cccc(C)c3)c2N)cc1`?
FLuc counter: 5.2%; SMN2 splice enh: 1.2%; Luc counter: 3.2%; NPC1 prom act: 1.0%; Rab9 promoter act: -6.8%; ELG1 genotox: 9.4%

What do the screens show for `Cc1cc(=O)oc2cc(O)c(O)cc12`?
SMN2 splice enh: 7.3%; Luc counter: -2.5%

How did Nc1ccc2oc(-c3cccc(Br)c3)nc2c1 do in these assays?
FLuc counter: 2.69µM*; SMN2 splice enh: 14.1µM*; Luc counter: -6.5%; NPC1 prom act: 1.12µM*; Rab9 promoter act: 1.12µM*; ELG1 genotox: 2µM*

What do the screens show for `COc1ccc(OC)c(S(=O)(=O)N2CC=C(c3c(C)n(CC(=O)N4CCCC4)c4ccccc34)CC2)c1`?
FLuc counter: -1.7%; SMN2 splice enh: -14.1%

Results for CCCCC/C=C\C/C=C\C/C=C\CCCCCCC(=O)NCCc1ccc(O)c(O)c1 ?
SMN2 splice enh: 2.0%; Luc counter: 0.7%

What do the screens show for `O=C(Nc1ccc(Nc2ccccc2)cc1)c1ccc(Br)o1`?
FLuc counter: 19µM*; SMN2 splice enh: 7.5%; Luc counter: -2.3%; NPC1 prom act: 29.6%; Rab9 promoter act: inconclusive; ELG1 genotox: 12.5%

How did Cc1cccc(NC(=O)N2CCN(Cc3ccc(Cl)cc3)CC2)c1 do in these assays?
FLuc counter: 0.0%; SMN2 splice enh: -42.0%; Luc counter: -3.4%; NPC1 prom act: 2.7%; Rab9 promoter act: 5.4%; ELG1 genotox: -7.7%

How did Cc1cc2c(c(=O)n1-c1ccccc1)C1O[C@](c3ccsc3)(Cc3ccccc31)O2 do in these assays?
FLuc counter: -15.8%[11.5 µM]; NPC1 prom act: 0.6%[1.84 µM]; Rab9 promoter act: -0.4%[1.84 µM]

Results for Cc1cc(NC(=O)c2sccc2C)n(-c2cccc(Cl)c2)n1 ?
FLuc counter: 26.9µM*; SMN2 splice enh: -3.3%; Luc counter: -1.1%; NPC1 prom act: 2.1%; Rab9 promoter act: 3.1%; ELG1 genotox: 3.0%

What do the screens show for `CCCn1c(-c2ccc[nH]c2=O)nc2ccccc21`?
FLuc counter: -1.7%; Luc counter: 4.6%; NPC1 prom act: 0.6%; Rab9 promoter act: -20.0%; ELG1 genotox: 0.3%

Results for Cc1ccc(OC(=O)c2ccc([N+](=O)[O-])cc2Cl)cn1 ?
FLuc counter: 12µM*; NPC1 prom act: -4.0%; Rab9 promoter act: -6.0%[1.84 µM]; ELG1 genotox: 0.5%

Results for Cc1ccn2c(Nc3ccccc3C)c(-c3ccncc3)nc2c1 ?
FLuc counter: inconclusive; SMN2 splice enh: 17.8µM*; Luc counter: -3.0%; NPC1 prom act: -3.4%; Rab9 promoter act: -9.8%; ELG1 genotox: 1.7%

Results for O=C(O)c1cccc(Nc2nc(Nc3ccccc3)nc(N3CCCC3)n2)c1 ?
FLuc counter: inconclusive; SMN2 splice enh: 4.1%; Luc counter: 1.7%; NPC1 prom act: 3.16µM*; Rab9 promoter act: inconclusive; ELG1 genotox: -8.9%

Results for COC(=O)c1cccc(COC(=O)c2ccc(N(C)C)cc2)c1 ?
FLuc counter: inconclusive; SMN2 splice enh: inconclusive; Luc counter: 6.7%; NPC1 prom act: 25.4%; Rab9 promoter act: inconclusive; ELG1 genotox: 3.4%
